Rows were chosen to be rich in hits. Some 2.4% of all compounds tested hit in one or more screens of this group.
AmpC nodet inh: blocks E. coli AmpC beta-lactamase in absence of detergent | Potency, µM (titrated, usually from 28.7 µM), for inactives: at the top dose activity change, negative = inhibition | AmpC nitrocefin hydrolysis, absorbance 480 nm, no detergent | P00811 | actives 1.8% (n = 71,000); also: % of control where 0% means no effect
Target sequence (P00811 whole entry, looked up): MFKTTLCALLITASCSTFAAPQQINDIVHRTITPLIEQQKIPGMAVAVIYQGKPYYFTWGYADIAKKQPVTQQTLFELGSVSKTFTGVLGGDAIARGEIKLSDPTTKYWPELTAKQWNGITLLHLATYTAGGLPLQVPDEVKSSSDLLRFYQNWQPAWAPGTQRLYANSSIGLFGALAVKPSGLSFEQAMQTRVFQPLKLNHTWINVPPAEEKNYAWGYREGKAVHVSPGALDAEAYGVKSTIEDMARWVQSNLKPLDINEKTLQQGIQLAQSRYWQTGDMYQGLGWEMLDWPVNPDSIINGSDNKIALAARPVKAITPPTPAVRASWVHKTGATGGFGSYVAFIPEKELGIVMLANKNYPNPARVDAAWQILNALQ
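Enzyme, pH 7.0 phosphate. Compound titrations were pre-incubated with AmpC for 15 min at room temperature before nitrocefin (stock 800 uM) addition; product formation was recorded at 480 nm every 20 s for 4 min.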
LT uptake inh: anthrax lethal toxin internalization inhibition; Cells, anthrax lethal toxin internalization, FRET ratio (460/530); actives 0.67% (n = 70,000); Potency, µM (highest dose often 40 µM), for inactives: top-dose activity change, negative = inhibition, actives largely listed as inhibitors; also: % is scaled to controls: 0 for no effect and ±100 for the full control effect; nearly all actives have a fitted effect of over 50% in size
Prx2 Sm inh: Schistosoma mansoni Prx2 inhibition; AID 448; Potency, µM; actives 0.07% (n = 65,000); S. mansoni Prx2 activity coupled to TGR/GSH (TGR is thioredoxin glutathione reductase), NADPH fluorescence loss, qHTS
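Enzyme mix: 100 uM NADPH, 25 nM TGR, 700 uM GSH, 50 nM Prx2 in 100 mM phosphate pH 7.4, 10 mM EDTA, 0.01% Tween-20. 15 min RT with compound; NADPH/GSH added, H2O2 starts reaction; NADPH fluorescence read 8 min.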
AmpC inh det: AmpC beta-lactamase inhibition, detergent assay | P00811 | purified AmpC, nitrocefin hydrolysis with detergent | Potency, µM (doses to about 28.7 µM), for the others: at the highest dose activity change, negative = inhibition | actives 0.09% (n = 71,000) | AID 584; active = well fitted curve in the direction sought with a large enough effect; inconclusive = small, poorly fitted or top-dose-only effect; also: % is scaled to controls: 0 for no effect and ±100 for the full control effect
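E. coli AmpC (5.3 nM) in 20 mM phosphate pH 7.0 with 0.01% Triton X-100, preincubated 15 min RT with compound; nitrocefin (2 uL of 800 uM stock) hydrolysis followed by 480 nm absorbance every 20 s over 4 min.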
* = called active by the depositor; [ ] = another dose, or the depositor's remark. Unless noted, calls follow the shape of the full dose curve. Potency is read from the fitted curve at half-maximal effect.

Cc1ccc(C)c2[nH]c(=O)c(CN(CCN3CCCC3)C(=O)Nc3cccc(Cl)c3)cc12 was read as AmpC nodet inh 98%, LT uptake inh 7.9µM*, Prx2 Sm inh >57 and AmpC inh det -3%.
CCCN(CCc1ccccc1)[C@H]1CCc2c(O)cccc2C1 was read as AmpC nodet inh 8%, LT uptake inh 6%, Prx2 Sm inh >57 and AmpC inh det -1%.
Screening COc1ccc2[nH]cc(CCNc3ccnc(-c4ccc(N(C)C)cc4)n3)c2c1 returned AmpC nodet inh -6%, LT uptake inh 7.9µM*, Prx2 Sm inh >57 and AmpC inh det -4%.
`C[C@@H]1CNCCN1S(=O)(=O)c1cccc2cnccc12` gave AmpC nodet inh -2%, LT uptake inh 14%, Prx2 Sm inh >57 and AmpC inh det 0%.
CC(=O)NCCc1c[nH]c2ccccc12 was read as AmpC nodet inh -2%, LT uptake inh -1%, Prx2 Sm inh >57 and AmpC inh det -1%.
COc1ccc(S(=O)(=O)Cc2ccc(C(=O)N3CCCC3)o2)cc1 was read as AmpC nodet inh 3.2µM*[single pt active], LT uptake inh 0%, Prx2 Sm inh >57 and AmpC inh det 9%.
COc1ccccc1S(=O)(=O)Cc1ccc(C(=O)NCc2cccnc2)o1 was read as AmpC nodet inh 4µM*[single pt active], LT uptake inh -21%, Prx2 Sm inh >57 and AmpC inh det 15%.
For C[C@@]12CC[C@H]3[C@H](CC=C4C[C@@H](O)CC[C@@]43C)[C@@H]1CC[C@@H]2N(CCO)CCO the results were AmpC nodet inh 5%[5.75 µM], LT uptake inh inconclusive, Prx2 Sm inh >57 and AmpC inh det 0%[5.75 µM].
O=C(c1ccc(-c2ccccc2)cc1)N1CCN(c2nc3ccccc3o2)CC1 was read as AmpC nodet inh 4µM*[single pt active], LT uptake inh -9%, Prx2 Sm inh >57 and AmpC inh det 8%.
`O=C(CCSc1nnc2scc(-c3ccccc3)n12)Nc1nc(-c2ccccc2)ns1` gave AmpC nodet inh 5µM*, LT uptake inh 12%, Prx2 Sm inh >57 and AmpC inh det -4%.
Cc1cc(NC(=O)CSc2nc(C(C)C)nc3sc(C)c(C)c23)no1 was read as AmpC nodet inh 10%, LT uptake inh -3%, Prx2 Sm inh >57 and AmpC inh det -1%.
Cn1c(Cn2c(=O)sc3ccccc32)nnc1SCc1ccccn1 was read as AmpC nodet inh 11%, LT uptake inh -2%, Prx2 Sm inh >57 and AmpC inh det 1%.
Screening CCCC(=O)N1CCN(c2ccc(NC(=O)c3cc4ccccc4o3)cc2Cl)CC1 returned AmpC nodet inh 50%, LT uptake inh 6.3µM*, Prx2 Sm inh >57 and AmpC inh det -2%.
`NC[C@H](O)c1cc(O)c(O)cc1F` gave AmpC nodet inh -3%, LT uptake inh -5%, Prx2 Sm inh >26 and AmpC inh det -1%.
`O=C(Nc1ccc(F)c(Cl)c1)c1ccc2c(=O)n3c(nc2c1)CCCCC3` gave AmpC nodet inh 16%, LT uptake inh -13%, Prx2 Sm inh >57 and AmpC inh det 2%.
For CCn1c2ccccc2c2nnc(SCc3ccccc3)nc21 the results were AmpC nodet inh 4µM*[single pt active], LT uptake inh inconclusive, Prx2 Sm inh >57 and AmpC inh det 12%.
For COc1ccc(CNC(=O)c2nnn(Cc3ccc(OC)cc3)c2N)cc1 the results were AmpC nodet inh 2.5µM*[single pt active], LT uptake inh -8%, Prx2 Sm inh >57 and AmpC inh det 12%.
`CCOc1ccc(-n2c(Cc3cc(=O)[nH]c(=O)[nH]3)nnc2SCC(=O)OC)cc1` gave AmpC nodet inh 4µM*[single pt active], LT uptake inh -10%, Prx2 Sm inh >57 and AmpC inh det 9%.
For CC(=O)OC1CC(C)OC(C)O1 (configuration not stated) the results were AmpC nodet inh -5%, LT uptake inh 1% and AmpC inh det 11%.
For O=C(Nc1ccccc1)N1CC[C@@]2(CCCN(C(=O)c3csnn3)C2)C1 the results were AmpC nodet inh 3%, LT uptake inh -1%, Prx2 Sm inh >57 and AmpC inh det -1%.
Screening Cc1nn(-c2nc3ccccc3s2)c(C)c1Oc1ccccc1O returned AmpC nodet inh -24%, LT uptake inh 10µM*, Prx2 Sm inh >57 and AmpC inh det -5%.
`Cn1c(C(=O)NC2CC2)cc2c(=O)n(C)c3ccccc3c21` gave AmpC nodet inh 4µM*[single pt active], LT uptake inh 3%, Prx2 Sm inh >57 and AmpC inh det 9%.

Screening data from PubChem.
